The results in this text go back to publication PMC7862700, “An all-to-all approach to the identification of sequence-specific readers for epigenetic DNA modifications on cytosine”.

Experiment in all cases: DAPPL (digital affinity profiling via proximity ligation, sequencing); 10 mM Tris-HCl pH 7.5, 50 mM NaCl, 1 mM DTT, 4% glycerol, room temperature, 30 min; GST-TFs on glutathione beads, 16-mer random dsDNA library, 0.1% formaldehyde crosslink after washing; high values mean tight binding
Common to all, as to settings: protein: recombinant; tags: N-terminal GST; dsDNA, one strand shown

One assay addresses T1, ERF (Homo sapiens, UniProt P50548 1-548).
T1 sequence: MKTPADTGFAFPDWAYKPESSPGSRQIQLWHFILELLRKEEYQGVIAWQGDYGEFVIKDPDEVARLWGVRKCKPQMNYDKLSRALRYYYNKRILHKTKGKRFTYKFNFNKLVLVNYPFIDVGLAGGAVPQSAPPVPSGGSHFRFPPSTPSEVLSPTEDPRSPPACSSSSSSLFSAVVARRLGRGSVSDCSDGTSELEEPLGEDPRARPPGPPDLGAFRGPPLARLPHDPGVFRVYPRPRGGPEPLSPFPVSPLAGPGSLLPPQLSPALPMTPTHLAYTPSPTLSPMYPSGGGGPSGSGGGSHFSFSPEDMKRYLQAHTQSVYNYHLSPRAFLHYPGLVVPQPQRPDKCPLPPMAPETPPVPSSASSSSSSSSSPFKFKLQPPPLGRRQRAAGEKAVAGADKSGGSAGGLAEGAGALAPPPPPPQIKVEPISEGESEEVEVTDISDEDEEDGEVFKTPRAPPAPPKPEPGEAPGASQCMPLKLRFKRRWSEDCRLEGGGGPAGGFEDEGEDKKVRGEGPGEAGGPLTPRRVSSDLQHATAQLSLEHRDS
In outline:
(§1)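 Pools were built from human transcription factors expressed in yeast as GST fusions, captured on glutathione beads and DNA-barcoded, along with a tag-only sample. Incubation with 200 nmole of a 16-mer random double-stranded DNA library lasted 30 min at room temperature in Tris/NaCl/DTT/glycerol buffer, and was followed by washing, 0.1% formaldehyde crosslinking, proximity ligation, PCR amplification and Illumina NextSeq500 sequencing. Binding signal is the quotient of each hexamer's read frequency for a factor and its frequency for the tag-only sample.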

For the next assay, the target named is T2, ETV3L (Homo sapiens, UniProt Q6ZN32 1-361).
T2 sequence: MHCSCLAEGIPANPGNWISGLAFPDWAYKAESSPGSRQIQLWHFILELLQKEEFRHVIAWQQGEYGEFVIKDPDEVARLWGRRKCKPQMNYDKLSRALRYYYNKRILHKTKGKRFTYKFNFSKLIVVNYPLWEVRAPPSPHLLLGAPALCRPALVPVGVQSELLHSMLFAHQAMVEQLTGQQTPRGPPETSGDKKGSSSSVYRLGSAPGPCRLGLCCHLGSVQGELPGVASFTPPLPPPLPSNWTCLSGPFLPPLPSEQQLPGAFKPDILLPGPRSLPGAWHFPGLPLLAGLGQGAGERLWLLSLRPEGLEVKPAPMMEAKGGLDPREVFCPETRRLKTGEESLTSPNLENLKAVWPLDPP
In outline:
as §1

Another assay addresses T3, ETS2 (Homo sapiens, UniProt P15036 1-469).
T3 sequence: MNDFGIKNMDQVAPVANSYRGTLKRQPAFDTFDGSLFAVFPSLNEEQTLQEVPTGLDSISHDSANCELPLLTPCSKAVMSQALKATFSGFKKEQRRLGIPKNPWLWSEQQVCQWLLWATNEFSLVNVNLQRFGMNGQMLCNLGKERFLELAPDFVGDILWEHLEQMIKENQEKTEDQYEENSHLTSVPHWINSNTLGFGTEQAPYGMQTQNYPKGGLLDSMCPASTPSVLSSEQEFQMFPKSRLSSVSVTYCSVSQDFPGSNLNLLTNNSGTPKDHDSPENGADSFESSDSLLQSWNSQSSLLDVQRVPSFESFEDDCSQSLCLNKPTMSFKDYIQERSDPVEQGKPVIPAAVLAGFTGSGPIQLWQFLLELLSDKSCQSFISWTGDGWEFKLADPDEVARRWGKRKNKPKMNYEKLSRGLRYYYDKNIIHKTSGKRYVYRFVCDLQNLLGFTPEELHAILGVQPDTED
Summed up: as §1

For the next assay, the target named is T4, SPDEF (Homo sapiens, UniProt O95238 1-335).
T4 sequence: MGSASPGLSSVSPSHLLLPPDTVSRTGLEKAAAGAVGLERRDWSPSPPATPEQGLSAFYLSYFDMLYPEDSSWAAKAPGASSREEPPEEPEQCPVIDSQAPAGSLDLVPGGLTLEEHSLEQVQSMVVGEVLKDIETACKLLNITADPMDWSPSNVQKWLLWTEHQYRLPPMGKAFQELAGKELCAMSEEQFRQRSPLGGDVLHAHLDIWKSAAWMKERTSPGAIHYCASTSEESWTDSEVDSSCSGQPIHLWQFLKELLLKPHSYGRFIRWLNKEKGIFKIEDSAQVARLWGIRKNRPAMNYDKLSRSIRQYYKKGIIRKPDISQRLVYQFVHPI
Summed up:
as §1

The target in a further assay is T5, ETV7 (Homo sapiens, UniProt Q9Y603 1-341).
T5 sequence: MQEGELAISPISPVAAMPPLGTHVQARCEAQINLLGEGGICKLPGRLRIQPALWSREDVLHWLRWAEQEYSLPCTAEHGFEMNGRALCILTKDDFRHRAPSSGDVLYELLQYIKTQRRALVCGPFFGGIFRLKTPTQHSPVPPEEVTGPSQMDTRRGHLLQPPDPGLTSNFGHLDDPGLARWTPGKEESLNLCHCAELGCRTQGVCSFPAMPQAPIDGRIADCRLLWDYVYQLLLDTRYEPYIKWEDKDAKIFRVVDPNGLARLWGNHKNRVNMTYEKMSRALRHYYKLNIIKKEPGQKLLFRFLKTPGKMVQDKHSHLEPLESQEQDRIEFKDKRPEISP
In outline:
as §1

In another assay the target is T6, ELF5 (Homo sapiens, UniProt Q9UKW6-2 1-255).
T6 sequence: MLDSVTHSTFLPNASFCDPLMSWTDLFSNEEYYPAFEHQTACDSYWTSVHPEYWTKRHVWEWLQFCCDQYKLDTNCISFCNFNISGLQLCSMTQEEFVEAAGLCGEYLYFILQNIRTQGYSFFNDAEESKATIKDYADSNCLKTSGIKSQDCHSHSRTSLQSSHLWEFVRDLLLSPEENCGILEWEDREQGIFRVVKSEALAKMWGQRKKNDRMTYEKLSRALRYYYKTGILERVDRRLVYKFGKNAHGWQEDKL
In outline:
as §1

The target of another assay is T7, ETV3 (Homo sapiens, UniProt P41162-2 1-143).
T7 sequence: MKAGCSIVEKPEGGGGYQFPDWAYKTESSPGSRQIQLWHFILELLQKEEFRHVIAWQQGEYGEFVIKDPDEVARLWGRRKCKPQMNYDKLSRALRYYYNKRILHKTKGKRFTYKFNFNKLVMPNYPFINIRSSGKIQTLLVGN
Summed up:
as §1

The target of the next assay is ETV6 (Homo sapiens, UniProt P41212 1-452). In outline: as §1
Chain of ETV6 (P41212 whole entry): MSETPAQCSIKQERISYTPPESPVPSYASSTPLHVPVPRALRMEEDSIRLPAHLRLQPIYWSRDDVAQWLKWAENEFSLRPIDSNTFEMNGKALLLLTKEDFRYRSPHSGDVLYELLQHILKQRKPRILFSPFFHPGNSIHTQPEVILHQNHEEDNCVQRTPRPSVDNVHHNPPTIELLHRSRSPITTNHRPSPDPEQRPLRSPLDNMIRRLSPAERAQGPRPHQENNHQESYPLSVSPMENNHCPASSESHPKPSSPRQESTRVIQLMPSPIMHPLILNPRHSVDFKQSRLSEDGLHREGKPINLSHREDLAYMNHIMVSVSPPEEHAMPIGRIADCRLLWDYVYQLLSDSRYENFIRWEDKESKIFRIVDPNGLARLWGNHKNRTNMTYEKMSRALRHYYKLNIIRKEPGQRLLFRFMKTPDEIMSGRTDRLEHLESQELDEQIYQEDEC

On to CTTTCG, for which the binding signal with ERF was 1.23 fold enrichment (6-mer frequency, TF over GST control); with ETV3L it was 1.29 fold enrichment (6-mer frequency, TF over GST control); with ETS2, 1.32 fold enrichment (6-mer frequency, TF over GST control); with SPDEF it was 1.22 fold enrichment (6-mer frequency, TF over GST control); with ETV7, 1.3 fold enrichment (6-mer frequency, TF over GST control); in the assay with ELF5, 1.26 fold enrichment (6-mer frequency, TF over GST control). Moreover, the binding signal in the assay with ETV3 is 1.16 fold enrichment (6-mer frequency, TF over GST control); with ETV6, 1.23 fold enrichment (6-mer frequency, TF over GST control).
As for CCGACA, the binding signal is 1.22 fold enrichment (6-mer frequency, TF over GST control) in the assay with ERF; 1.24 fold enrichment (6-mer frequency, TF over GST control) with ETV3L; 1.26 fold enrichment (6-mer frequency, TF over GST control) in the assay with ETS2; 1.27 fold enrichment (6-mer frequency, TF over GST control) with SPDEF; 1.13 fold enrichment (6-mer frequency, TF over GST control) with ETV7; 1.25 fold enrichment (6-mer frequency, TF over GST control) with ELF5. The binding signal in the assay with ETV3 was 1.24 fold enrichment (6-mer frequency, TF over GST control); in the assay with ETV6, 1.23 fold enrichment (6-mer frequency, TF over GST control).
Consider TCCCGC, for which the binding signal in the assay with ERF was 1.47 fold enrichment (6-mer frequency, TF over GST control); with ETV3L it was 1.44 fold enrichment (6-mer frequency, TF over GST control); with ETS2 it was 1.34 fold enrichment (6-mer frequency, TF over GST control); in the assay with SPDEF it was 1.5 fold enrichment (6-mer frequency, TF over GST control); with ETV7, 1.65 fold enrichment (6-mer frequency, TF over GST control); in the assay with ELF5, 1.59 fold enrichment (6-mer frequency, TF over GST control). Further, the binding signal with ETV3 is 1.37 fold enrichment (6-mer frequency, TF over GST control); with ETV6, 1.5 fold enrichment (6-mer frequency, TF over GST control).
In the case of TATGCG, the binding signal was 1.23 fold enrichment (6-mer frequency, TF over GST control) with ERF; 1.39 fold enrichment (6-mer frequency, TF over GST control) in the assay with ETV3L; 1.43 fold enrichment (6-mer frequency, TF over GST control) with ETS2; 1.36 fold enrichment (6-mer frequency, TF over GST control) in the assay with SPDEF; 1.51 fold enrichment (6-mer frequency, TF over GST control) with ETV7; 1.32 fold enrichment (6-mer frequency, TF over GST control) with ELF5. For the same sequence, the binding signal is 1.58 fold enrichment (6-mer frequency, TF over GST control) with ETV3 and 1.22 fold enrichment (6-mer frequency, TF over GST control) with ETV6.
As for CTTGGC, the binding signal in the assay with ERF was 1.35 fold enrichment (6-mer frequency, TF over GST control); in the assay with ETV3L, 1.15 fold enrichment (6-mer frequency, TF over GST control); in the assay with ETS2, 1.03 fold enrichment (6-mer frequency, TF over GST control); with SPDEF it was 1.14 fold enrichment (6-mer frequency, TF over GST control); with ETV7, 1.24 fold enrichment (6-mer frequency, TF over GST control); with ELF5 it was 1.12 fold enrichment (6-mer frequency, TF over GST control). The binding signal with ETV3 is 1.12 fold enrichment (6-mer frequency, TF over GST control); with ETV6 it was 1.1 fold enrichment (6-mer frequency, TF over GST control).
As to TACGCA, the binding signal with ERF was 1.28 fold enrichment (6-mer frequency, TF over GST control); with ETV3L, 1.12 fold enrichment (6-mer frequency, TF over GST control); with ETS2, 1.2 fold enrichment (6-mer frequency, TF over GST control); with SPDEF, 1.16 fold enrichment (6-mer frequency, TF over GST control); in the assay with ETV7, 1.12 fold enrichment (6-mer frequency, TF over GST control); with ELF5 it was 1.11 fold enrichment (6-mer frequency, TF over GST control). Moreover, the binding signal with ETV3 was 1.1 fold enrichment (6-mer frequency, TF over GST control); with ETV6, 1.18 fold enrichment (6-mer frequency, TF over GST control).
In the case of ATACTC, the binding signal is 1.36 fold enrichment (6-mer frequency, TF over GST control) in the assay with ERF; 1.22 fold enrichment (6-mer frequency, TF over GST control) with ETV3L; 1.26 fold enrichment (6-mer frequency, TF over GST control) with ETS2; 1.32 fold enrichment (6-mer frequency, TF over GST control) with SPDEF; 1.23 fold enrichment (6-mer frequency, TF over GST control) in the assay with ETV7; 1.25 fold enrichment (6-mer frequency, TF over GST control) with ELF5. Further, the binding signal with ETV3 was 1.33 fold enrichment (6-mer frequency, TF over GST control); with ETV6 it was 1.33 fold enrichment (6-mer frequency, TF over GST control).
